Screen size: about 18,000 compounds; about 750 (4.2%) were called active. Roughly 13% stayed inconclusive and do not appear here. The calls are words filed in the database; no cut-off is given here. Shown is part of a subset that was picked to be rich in actives.

A short description of the assay: qHTS for Inhibitors of binding or entry into cells for Lassa Virus.
As for `CC12C(=O)OC(=O)C1(C)C1CCC2O1` (stereo unspecified), the Potency was 562 µM (active).
